Screening data: PubChem BioAssay, The Scripps Research Institute Molecular Screening Center
ADAM17 inh: ADAM17 inhibitors, primary screen, biochemical, QFRET | recombinant ADAM17, EDANS/DABCYL FRET peptide cleavage | inhibition, % at 6.95 µM | hit rate 0.83% among 370,000;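 active = inhibition above the mean of compounds lying between control limits plus 3 SD, set per campaign, cut at about 8.5% in these data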
PLC-beta3 inh: human PLC-beta3 inhibitors, primary screen, biochemical, fluorescence | 1-phosphatidylinositol 4,5-bisphosphate phosphodiesterase beta-3 (Homo sapiens), Q01970 | Purified PLC-beta3, fluorogenic substrate | inhibition, % at 12.2 µM | hit rate 0.18% among 370,000 | AID 720704, 2013; in the data active = inhibition above about 11%
ADAM10 inh: human ADAM10 inhibitors, primary screen, biochemical, QFRET, HTS; Disintegrin and metalloproteinase domain-containing protein 10 (Homo sapiens), O14672; recombinant ADAM10, EDANS/DABCYL FRET peptide cleavage, 3 h; inhibition, % at 7 µM; hit rate 0.62% among 370,000; AID 720582, 2013;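 active = inhibition above a per-campaign cutoff equal to the mean of compounds falling between control-based bounds plus 3 SD, cut at about 20% in these data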
KLK7 zymogen act: proKLK7 zymogen activators, primary screen, biochemical, fluorescence intensity; hit rate 0.9% among 370,000; activation, % at 7 µM; AID 652039, 2013; purified proKLK7, EDANS-DABCYL substrate fluorescence; 100% is mature enzyme control, 0% vehicle; Kallikrein-7 (Homo sapiens), P49862;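 active = activation above the mean of all tested compounds plus 3 SD, computed per campaign excluding outliers beyond control limits, cut at about 13% in these data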
Target sequence (P49862 whole entry, looked up): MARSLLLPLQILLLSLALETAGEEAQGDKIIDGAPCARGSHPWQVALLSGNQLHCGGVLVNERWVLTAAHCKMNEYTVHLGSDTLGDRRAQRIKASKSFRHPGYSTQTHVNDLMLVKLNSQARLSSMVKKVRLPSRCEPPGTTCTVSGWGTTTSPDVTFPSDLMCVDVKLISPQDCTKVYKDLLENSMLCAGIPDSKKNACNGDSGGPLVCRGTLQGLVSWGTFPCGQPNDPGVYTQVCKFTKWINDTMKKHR
PLC-gamma1 inh: PLC-gamma1 enzyme inhibitors, primary screen, biochemical, fluorescence, purified enzyme | inhibition, % at 12.2 µM | 1-phosphatidylinositol 4,5-bisphosphate phosphodiesterase gamma-1 (Homo sapiens), P19174 | fluorogenic substrate | hit rate 0.84% among 370,000 | AID 720700, 2013
PLCgamma1 ctr: PLC-gamma1 enzyme inhibitors, counter-screen for PLC-beta3 inhibitor project, biochemical, fluorescence | shares compounds with PLC-gamma1 inh | inhibition, % at 12.3 µM | hit rate 3.1% among 3,300 | AID 743258, 2014 | purified PLC-gamma1, fluorogenic substrate
PLCb3 confirm: PLC-beta3 inhibitor confirmation, biochemical, fluorescence, purified enzyme. shares compounds with PLC-gamma1 inh. fluorogenic substrate fluorescence. inhibition, % at 12.3 µM. hit rate 1% among 3,300. AID 743261, 2014; in the data active = inhibition above about 11%
Of the large screens only hits and unclear results are named; the others gave an inactive call (follow-up assays come after a bar, where shown). Compounds with a hit are over-represented: about 2.9% of the library has one in this group of screens. Rule as the data show it, unless noted: active = inhibition above about 9.5%; inactive = the rest.

CC12CCC(C(=O)Nc3nccs3)(OC1=O)C2(C)C (stereo not given)	PLC-gamma1 inh 10 | PLCgamma1 ctr inactive | PLCb3 confirm inactive
O=C(CCC(=O)OCc1ccc([N+](=O)[O-])cc1)Nc1ccc(F)cc1	PLC-gamma1 inh 10 | PLCgamma1 ctr inactive | PLCb3 confirm inactive
CC(=O)c1sc2nc(C)cc(C)c2c1N	none
COC(=O)C1=CNC=C(C(=O)OC)C1c1cccc2ccccc12	none
COc1ccc(C(c2c(C)[nH]n(-c3ccccc3)c2=O)c2c(C)[nH]n(-c3ccccc3)c2=O)cc1OC	PLC-gamma1 inh 25 | PLCgamma1 ctr inactive | PLCb3 confirm inactive
CC(Oc1ccc([N+](=O)[O-])cc1)C(=O)NCC1CCCO1 (stereo not given)	PLC-gamma1 inh 11 | PLCgamma1 ctr inactive | PLCb3 confirm inactive
COc1ccc(C(=O)Nc2nc3ccccc3[nH]2)cc1OC	none
CCOC(=O)CNC(=O)N(C)[C@H]1C[C@H]2c3[nH]c4ccccc4c3CCN2C[C@H]1[C@H](C)O	none
OC(c1cccc(Cl)c1)c1nc(-c2ccccc2)cs1 (stereo not given)	none
COc1ccccc1N1CCN(S(=O)(=O)CCNC(=O)CCc2ccccc2)CC1	PLC-gamma1 inh 9.7 | PLCgamma1 ctr inactive | PLCb3 confirm inactive
Cc1nc(-c2ccncc2)nc(NCCNc2ncccc2C(F)(F)F)c1Cl	PLC-gamma1 inh 12 | PLCgamma1 ctr inactive | PLCb3 confirm inactive
COc1cccc(S(=O)(=O)N(C)C[C@H]2OCc3cnnn3CCCC(=O)N([C@@H](C)CO)C[C@@H]2C)c1	PLC-beta3 inh 11 | PLCgamma1 ctr inactive | PLCb3 confirm inactive
CCOC(=O)c1cnc2ccc(C)cc2c1NCCN1CCOCC1	PLC-gamma1 inh 11 | PLCgamma1 ctr inactive | PLCb3 confirm inactive
CCOC(=O)CSc1cc(=O)n(CC)c2ccccc12	PLC-gamma1 inh 10 | PLCgamma1 ctr inactive | PLCb3 confirm inactive
Clc1cccc2sc(N3CCCCC3)nc12	none
Cc1cc(C)nc(SCc2nnc(SCC(=O)Nc3c(C)cccc3C)o2)n1	PLC-gamma1 inh 11 | PLCgamma1 ctr inactive | PLCb3 confirm inactive
CCCCn1c(C(C)NC(=O)COC)nc2ccccc21 (stereo not given)	PLC-gamma1 inh 10 | PLCgamma1 ctr inactive | PLCb3 confirm inactive
Cc1ccc(CN2CC(C(=O)NCCCn3nc(C)cc3C)CC2=O)cc1 (stereo not given)	none
CCOC(=O)C1(CCc2ccccc2)CCN(Cc2ccccn2)CC1	PLC-gamma1 inh 9.9 | PLCgamma1 ctr inactive | PLCb3 confirm inactive
COC(=O)c1c(NC(=O)COC(=O)CC(NC(C)=O)c2ccccc2)sc(C)c1C (stereo not given)	none
COC(=O)C1=COC(OC2OC(CO)C(O)C(O)C2O)C2C(C)CC(=O)C12 (stereo not given)	none
CC12CCC(=O)N1C(C(=O)Nc1cc(S(=O)(=O)N3CCCCCC3)ccc1OCC(F)(F)F)CS2 (stereo not given)	PLC-gamma1 inh 11 | PLCgamma1 ctr inactive | PLCb3 confirm inactive
Clc1cc(Cl)cc(CNC2CCC23CCCCC3)c1 (stereo not given)	none (no result: KLK7 zymogen act)
COc1ccccc1NC(=O)c1cc2ccc(O)cc2o/c1=N\O	none
O=C(Cc1ccccc1)Nc1nc(-c2cccs2)cs1	none
O=C(c1ccccc1)N1CCN(C(=O)c2ccc(OC(F)(F)F)cc2)CC1	PLC-beta3 inh 12 | PLCgamma1 ctr inactive | PLCb3 confirm inactive
Cc1ccc(C(NC(=O)c2ccccc2)C(Cl)Cl)cc1 (stereo not given)	PLC-beta3 inh 11 | PLCgamma1 ctr inactive | PLCb3 confirm inactive
CCCCc1cccc2[nH]cc(C)c12	none
C(=NOCc1ccccc1)c1ccncc1	PLC-gamma1 inh 10.2 | PLCgamma1 ctr inactive | PLCb3 confirm inactive
O=C(NCc1ccccc1)c1onc(CSc2ccc(F)c(F)c2)c1C(=O)NCc1ccccc1	PLC-beta3 inh 11 | PLCgamma1 ctr inactive | PLCb3 confirm inactive
COC(=O)[C@]12C[C@H](CC(=O)NCCC(C)C)C(=O)N(Cc3ccc4c(c3)OCO4)C1=C[C@H](C(C)C)O[C@@H]2C1CC1	none
O=C(O)c1cccc(NC(=S)NC(NC(=O)c2cccc([N+](=O)[O-])c2)C(Cl)(Cl)Cl)c1 (stereo not given)	PLC-gamma1 inh 11 | PLCgamma1 ctr inactive | PLCb3 confirm inactive
COC(=O)C1CN(Cc2ccc(Cl)cc2)CCS(=O)(=O)N1Cc1cn(Cc2ccc(C)cc2)nn1 (stereo not given)	none
COc1ccc(C(=O)OCC(=O)c2c[nH]c3ccccc23)cc1OC	none
COc1cc(OC)cc(C(=O)NCC(=O)OCC(=O)N2c3ccccc3NC(=O)C2(C)C)c1	PLC-gamma1 inh 11 | PLCgamma1 ctr inactive | PLCb3 confirm inactive
COC(=O)[C@@]12C[C@@H](CC(=O)NCc3ccc(OC)c(OC)c3)C(=O)N(Cc3ccc4c(c3)OCO4)C1=CCC(C)(C)C2	none
O=C(c1cc(O)c(O)c([N+](=O)[O-])c1)c1ccccc1F	PLC-gamma1 inh 10.0 | PLCgamma1 ctr inactive | PLCb3 confirm inactive
O=C(Nc1nc(-c2ccc(F)c(F)c2)cs1)Nc1ccc(F)cc1F	PLC-gamma1 inh 10 | PLCgamma1 ctr inactive | PLCb3 confirm inactive
CN(C(=O)COc1cccc(C#N)c1)C1CCS(=O)(=O)C1 (stereo not given)	PLC-gamma1 inh 11.2 | PLCgamma1 ctr inactive | PLCb3 confirm inactive
O=C(NCCN1CCOCC1)Nc1ccc(Cl)cc1	PLC-gamma1 inh 12 | PLCgamma1 ctr inactive | PLCb3 confirm inactive
COc1ccc(C(c2ccc(OC)cc2)N2CCN(C(=O)c3noc(C)c3[N+](=O)[O-])CC2)cc1	none (no result: KLK7 zymogen act)
Cc1cccc(C)c1NC(=O)CSc1nnc(Cc2ccccc2)o1	none
CN(c1ccccc1)S(=O)(=O)c1ccc(NC(=S)NC(=O)C2CC2)cc1	PLC-gamma1 inh 10 | PLCgamma1 ctr inactive | PLCb3 confirm inactive
O=C(NCC(=O)N(c1ccccc1)C(C(=O)NC1CCCC1)c1cccnc1)c1ccco1 (stereo not given)	PLC-gamma1 inh 10 | PLCgamma1 ctr inactive | PLCb3 confirm inactive
Cc1cc(-c2ccccc2)[nH]c(=O)c1C#N	none
